Bioassay records from PubChem BioAssay.
Cycloheximide cs = Cycloheximide Counterscreen for Small Molecule Inhibitors of Shiga Toxin; cell reporter, cycloheximide protein synthesis inhibition counterscreen; max response, %; 12% of 300,000 active; in the data active = max response mostly above about 13%, no sharp cut-off; inactive = mostly below about 14%; also: read at 38.3 µM for the half of the compounds with a filed dose; 0% is about no effect
Pf growth 48h = Primary qHTS for delayed death inhibitors of the malarial parasite plastid, 48 hour incubation; 5.9% of 310,000 active; Potency, µM (titrated, usually from 28.7 µM), without a hit: top-dose activity change, negative = inhibition, most hits filed as inhibitors; AID 504832, 2011; P. falciparum luciferase growth in erythrocytes, 48 h; also: potency is read from the fitted curve at half-maximal effect; % is scaled to controls: 0 for no effect and ±100 for the full control effect
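Read-out is firefly luciferase luminescence from an integrated reporter in P. falciparum, so falling signal marks reduced parasite growth. Infected erythrocytes were at 2% hematocrit and 0.1% parasitemia (final) in Albumax-supplemented RPMI 1640.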
NS1 function inh = qHTS Assay for Inhibitors of Influenza NS1 Protein Function | Potency, µM (titrated, usually from 46.1 µM), for inactives: at the highest dose activity, positive = more growth | AID 2326, 2010 | 0.4% of 270,000 active; calls by dose curve; also: potency is read from the fitted curve at half-maximal effect; actives are rising curves; nearly all actives have a fitted effect of over 50% in size
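A cell-based growth assay was used: compounds that relieve NS1-induced slow growth of budding yeast raise OD600. Assay medium was yeast nitrogen base with ammonium sulphate and -URA supplement, pH 6.0, with 2% galactose.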
Shiga inhibitor = A qHTS for Small Molecule Inhibitors of Shiga Toxin. AID 2315, 2010. 9.2% of 290,000 active. inhibition, % at 38.7 µM. Vero cells, Shiga toxin protein synthesis inhibition reporter; in the data active = inhibition mostly above about 28%, no sharp cut-off; inactive = mostly below about 43%; also: 0% is about no effect
Sm TGR inh = qHTS Assay for the Inhibitors of Schistosoma Mansoni Peroxiredoxins; Schistosoma mansoni thioredoxin glutathione reductase (TGR), Q962Y6; AID 485364, 2010; purified TGR, DTNB reduction, TNB absorbance 405 nm; 3% of 360,000 active; Potency, µM (titrated, usually from 114 µM), without a hit: at the highest dose activity change, negative = inhibition, most hits filed as inhibitors; also: potency is read from the fitted curve at half-maximal effect; % is scaled to controls: 0 for no effect and ±100 for the full control effect; nearly all actives have a fitted effect of over 60% in size
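First, TGR (20 nM dispensed) and NADPH were mixed with compound. Second, a 15 min room-temperature incubation followed. Third, further NADPH and then DTNB were added to start the reaction. Finally, TNB absorbance was monitored kinetically.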
Pf growth 96h = Primary qHTS for delayed death inhibitors of the malarial parasite plastid, 96 hour incubation; P. falciparum luciferase reporter growth, 96 h; Potency, µM (series often up to 28.7 µM), inactives show at the highest dose activity change, negative = inhibition, most hits filed as inhibitors; 6.9% of 320,000 active; also: potency is read from the fitted curve at half-maximal effect; % is scaled to controls: 0 for no effect and ±100 for the full control effect
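P. falciparum expressing integrated firefly luciferase grown in erythrocytes (2% hematocrit, 0.05% parasitemia final) with compounds for 96 hours at 37 C, 5% CO2. Growth inhibition read as loss of luminescence after adding luciferase detection reagent.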
Starred values were filed as active, the others as inactive; u = inconclusive; x = not tested or not shown. Shown are actives, neighbours in structure and some others; about 21% of the full set was active somewhere. Unless noted, calls follow the shape of the dose curve; as a rule, active = well fitted curve in the direction sought with a large enough effect; inconclusive = small, poorly fitted or top-dose-only effect, or another doubt; inactive = no such curve, though single readings can be large; an effect the other way counts as inactive or inconclusive.

SMILES	Cycloheximide cs	Pf growth 48h	NS1 function inh	Shiga inhibitor	Sm TGR inh	Pf growth 96h
Cc1ccc2cc3cc(C(=O)NCCCN4CCCCCC4)oc3nc2c1	14.8	u	4.6%	0.5	31.6µM*	u
Cc1ccc(S(=O)(=O)Nc2cc3c(C(=O)Nc4ccccc4)c(C)oc3c3ccccc23)cc1	-2.8	u	7.8%	-6.4	-5.7%	1.65µM*
CN(Cc1ccc(F)cc1)C(=O)c1ccc(NS(=O)(=O)c2ccccc2)cc1	x	u	x	x	3.4%	2.5%
COc1ccc(/C=C2\C(=O)OCc3cc(OC)c(OC)cc32)cc1OC	-5.1	u	-18.0%	-20.4	-9.9%	0.0%
Oc1ccccc1CN1CCN(C(O)(c2ccccc2)c2ccccc2)CC1	-0.5	5.86µM*	0.7%	-12.5	-0.6%	5.22µM*
C=CCc1ccccc1OCC(O)CN1C(=O)c2ccccc2C1=O (stereo not drawn)	1.2	6.4%	-37.2%	-2.0	-13.2%	-27.1%
COc1ccccc1C(=O)Nc1ccc2[nH]ncc2c1	16.0*	5.2%	-10.7%	24.2	-9.6%	7.38µM*
COc1ccc(OC)c(C2C(C(=O)c3ccccc3)=C(C)Nc3nc4ccccc4n32)c1 (stereo not drawn)	-0.8	u	-7.2%	-16.1	-5.9%	u
Cc1nc(-c2c(C(F)(F)F)noc2-c2ccc(O)cc2O)cs1	-1.6	30.5%	4.9%	-9.7	-28.8%	u
CCOC(=O)c1cc(-c2csc(N/N=C/c3ccccc3Cl)n2)on1	-0.9	u	0.4%	-11.8	1.9%	2.62µM*
COc1ccc(CNC(=O)C(OC(=O)c2nsc(Cl)c2Cl)C(C)C)cc1 (stereo not drawn)	-0.9	11.5%	-5.4%	-8.1	x	-11.2%
O=C(NNS(=O)(=O)c1ccc(F)cc1)c1ccc2c(c1)OCO2	-1.4	3.8%	-1.3%	9.8	4.1%	-0.7%
COc1cccc(C2=N/C(=C\N(C)C)C(=O)O2)c1	34.2*	87.2%	-15.4%	93.8	1.5%	u
COc1ccccc1C(=O)NCC1CCN(c2ccc(S(=O)(=O)N3CCOCC3)cc2)CC1	4.4	x	-4.6%	-11.1	9.9%	3.29µM*
Nc1nc2ccccc2n1C(=O)c1ccc(F)cc1	16.3*	22.5%	-1.2%	48.6	0.0%	0.4%
CCCn1c(N)c(C(=O)CSc2nnc(-c3ccco3)n2Cc2ccccc2)c(=O)[nH]c1=O	0.6	u	4.7%	24.6	0.0%	0.0%
Clc1ccc(-c2cn3c(n2)CCC3)cc1	27.7*	159.6%	-2.5%	72.8	-7.7%	5.1%
Cc1c(Cl)cccc1NS(=O)(=O)c1ccc(-c2cnc(C3CC3)o2)cc1	x	x	x	x	1.3%	x
Cc1ccc(C(=O)NNC(=O)c2ccoc2C)s1	x	42.0%	x	x	67.7%	11.9%
CC(C)=CCOc1ccc2c(C)c(CC(=O)N3C[C@H]4C[C@@H](C3)c3cccc(=O)n3C4)c(=O)oc2c1C	1.4	u	16.6%	-1.0	-16.6%	9.28µM*
CC(Cl)C(=O)Nc1c2c(nn1-c1ccccc1)CSC2 (stereo not drawn)	-2.2	14.5%	3.9%	-5.9	-1.6%	-4.3%
Cc1ccc(CNS(=O)(=O)c2ccc(CN3C(=O)c4cccnc4C3=O)cc2)o1	-1.5	-8.3%	-1.6%	-2.7	20µM*	-4.1%
O=C(COc1ccc(Br)cc1Cl)NCCCN1CCOCC1	1.5	10.2%	-19.1%	-28.0	3.4%	u
CN(C)C(=O)CSc1nnc(-c2ccncc2)n1Cc1ccco1	9.4	19.4%	x	75.7	56.1%	u
O=C(O)CN1C(=O)/C(=C\c2cc(Br)ccc2OCc2ccccc2Cl)SC1=S	41.8*	8.1%	12.1%	77.3*	u	37.7%
CCOC(=O)c1cccc(C(=O)Nc2nc3ccc(OC)cc3s2)n1	21.0	366.8%	x	38.7*	1.7%	331.2%
N=C1C(c2nc3ccccc3[nH]2)=C(O)CN1c1ccc(F)cc1	37.7*	x	-9.9%	28.4	1.7%	70.9%
CC(=NCc1ccncc1)C1=C(O)c2ccccc2C1=O	17.8*	56.7%	0.5%	75.6*	-5.4%	x
